In PubChem BioAssay (NCATS):
Records with an inconclusive call do not appear. A call without a number means that no potency is given here. Unmarked numbers belong to inactive results. Calls of active or inactive are those of the source. Calls follow the shape of the dose curve; as a rule, active = well fitted inhibition curve with a large enough effect; inconclusive = small, poorly fitted or top-dose-only effect; inactive = no such curve, though single readings can be large or run the other way.

Tests used:
[1] = tested on: Zika virus NS2B-NS3 protease (unlinked complex); test: Primary screen GU Rhodamine qHTS for Zika virus inhibitors: Unlinked NS2B-NS3 protease assay (AID 1347159); settings: Recombinant ZIKV NS2B-NS3 protease, Rhodamine110 substrate fluorescence; series mostly up to 107 µM; also: nearly all actives have a fitted effect of over 60% in size; also: potency is read from the fitted curve at half-maximal effect
Summary of the method: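 Enzyme 25 nM in Tris-HCl pH 8.0 + 0.01% Tween 20; compounds up to 114 microM, 15 min RT dark; + Rhod110 substrate 1.5 microM; read t0 and 15 min; delta fluorescence → % inhibition → 4-parameter Hill fit.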

[2] = tested on: Zika virus NS2B-NS3 protease (linked construct); test: Primary screen NINDS Rhodamine qHTS for Zika virus inhibitors (AID 1347160); settings: purified NS2B-NS3 protease, Rhodamine110 substrate fluorescence; series mostly up to 33.1 µM; also: nearly all actives have a fitted effect of over 55% in size
Summary of the method: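 Enzyme (25 nM, linked NS2B-NS3) was preincubated 15 min with compound in 10 mM Tris-HCl pH 8.0, 0.01% Tween 20. Rhodamine110 substrate (1.5 microM) was then added and fluorescence read at start and after 15 min.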

Row | Structure (SMILES) | Potency [1] | Potency [2] | activity change, negative = inhibition [1] | outcome [2]
1 | CCc1cc(CC[C@]2(C3CCCC3)CC(O)=C(Cc3nc4nc(C)cc(C)n4n3)C(=O)O2)cc(CC)n1 | inactive | inactive | – | –
2 | Fc1cccc(CN(C2=NCCN2)c2c(Cl)cccc2Cl)c1 | inactive | inactive | – | –
3 | COC(=O)[C@H](Cc1cccc(C(=N)N)c1)[C@@H](C)NC(=O)c1ccc(-c2cc[n+]([O-])cc2)cc1 | inactive | inactive | – | –
4 | CC1=C2C(=O)C=C(CO[C@@H]3O[C@H](CO)[C@@H](O)[C@H](O)[C@H]3O)[C@@H]2[C@H]2OC(=O)[C@H](C)[C@@H]2CC1 | inactive | inactive | – | –
5 | COc1ccc(/C=C/C(=O)O[C@@H]2[C@@H](O[C@@H]3O[C@H](CO)[C@@H](O)[C@H](O)[C@H]3O)[C@@H](O)[C@H](O[C@H]3C4C=CO[C@@H](O[C@@H]5O[C@H](CO)[C@@H](O)[C@H](O)[C@H]5O)C4[C@@]4(CO)O[C@@H]34)O[C@H]2C)cc1 (some centres undefined) | inactive | inactive | – | –
6 | N#CN1CCC[C@@H](n2nc(-c3ccc(Oc4ccc(F)cc4F)cc3)c(C(N)=O)c2N)C1 | inactive | inactive | – | –
7 | COc1c2cc(c(O)c1OC)CCCCC(O)CCc1ccc(O)c-2c1 (centres undefined) | inactive | inactive | – | –
8 | C/C=C(\C)C(=O)OC[C@H]1O[C@@H](O[C@H]2[C@@H](O[C@H]3O[C@H](COC(=O)/C(C)=C/C)[C@@H](O)[C@H](O)[C@H]3O[C@@H]3O[C@H](CO)[C@@H](O)[C@H](OC(=O)/C(C)=C/C)[C@H]3O)O[C@H](COC(=O)/C(C)=C/C)[C@@H](O)[C@@H]2O)[C@H](O)[C@@H](O)[C@@H]1O | inactive | inactive | – | –
9 | CCc1cccc2c3c([nH]c12)[C@@](CC)(CC(=O)O)OCC3 | inactive | inactive | – | –
10 | CC(=O)OC1C(C)C2C(OC3OC(CO)C(O)C(O)C3O)OC=C(C(=O)O)C2C1OC(=O)c1ccccc1 (centres undefined) | inactive | inactive | – | –
11 | COc1cc2c(cc1O)CC(O)(CO)C(CO)C2c1ccc(OC2OC(CO)C(O)C(O)C2O)c(OC)c1 (centres undefined) | inactive | inactive | – | –
12 | O=C(O)c1ccncc1Nc1nn(CCN2CCC(F)(F)CC2)c2ccc(F)cc12 | inactive | inactive | – | –
13 | CN(C)C(=O)C(O)C(Cc1ccccc1)NC(=O)c1cc2cc(Cl)ccc2[nH]1 (centres undefined) | inactive | inactive | – | –
14 | COC(=O)C1C(c2ccc(O)cc2)C(C(=O)O)C1c1ccc(O)cc1 (centres undefined) | inactive | inactive | – | –
15 | CC(C)C(O)(CO)CCO[C@@H]1O[C@H](CO[C@H]2OC[C@](O)(CO)[C@H]2O)[C@@H](O)[C@H](O)[C@H]1O (some centres undefined) | inactive | inactive | – | –
16 | COc1ccc(/C=C/C(N)=O)cc1OC | inactive | inactive | – | –
17 | COCCCc1sc(-c2ccccc2)nc1C(=O)Nc1ccccc1-c1nc2cc(CN3CCCC3)cnc2s1 | inactive | inactive | – | –
18 | CC1OC(O[C@H]2CC[C@@]3(C)C(CC[C@]4(C)C3CC=C3C5CC(C)(C)CC[C@]5(C(=O)OC5OC(CO)C(OC6OCC(OC7OCC(O)C(O)C7O)C(O)C6O)C(O)C5O)CC[C@]34C)C2(C)C)C(O)C(O)C1OC1OC(CO)C(O)C(OC2OC(CO)C(O)C(O)C2O)C1O (some centres undefined) | – | – | 1.81% [at 19.1 µM] | inactive [at 10.7 µM]
19 | COC(=O)C1=CO[C@@H](O[C@@H]2O[C@H](CO)[C@@H](O)[C@H](O)[C@H]2O)[C@@H]2[C@@H](CO)[C@@H](O)C(O)[C@H]12 (some centres undefined) | inactive | inactive | – | –
20 | N[C@@H](CC(=O)Nc1ccc(Oc2cc(F)c(F)cc2Br)cc1)C(=O)O | 70.8 µM (active) | inactive | – | –
21 | C[C@@H]1O[C@@H](O[C@H]2[C@H](OC(=O)[C@]34CCC(C)(C)C[C@H]3C3=CCC5[C@@]6(C)CC[C@H](O[C@@H]7O[C@H](CO[C@@H]8OC[C@H](O)[C@H](O)[C@H]8O)[C@@H](O)[C@H](O)[C@H]7O)C(C)(C)C6CC[C@@]5(C)[C@]3(C)C[C@H]4O)OC[C@@H](O)[C@@H]2O)[C@H](O)[C@H](O[C@@H]2OC[C@](O)(CO)[C@H]2O)[C@H]1O[C@@H]1OC[C@H](O)[C@H](O[C@@H]2OC[C@@H](O)[C@H](O)[C@H]2O)[C@H]1O (some centres undefined) | – | – | -5.76% [at 19.1 µM] | inactive [at 10.7 µM]
22 | CC1(C)CC[C@]2(C(=O)O)CC[C@]3(C)C(=CCC4[C@@]5(C)C[C@H](O)[C@H](O[C@@H]6O[C@H](CO)[C@@H](O)[C@H](O)[C@H]6O)[C@@](C)(CO)C5[C@H](O)C[C@]43C)[C@@H]2C1 (some centres undefined) | inactive | inactive | – | –
23 | C/C=C1/CC2C(=O)Nc3cc(O)c(OC)cc3C(=O)N2C1 (centres undefined) | inactive | inactive | – | –
24 | C[C@]1(OC(=O)/C=C/c2ccccc2)C[C@@H](O)[C@]2(O)C=CO[C@@H](O[C@@H]3O[C@H](CO)[C@@H](O)[C@H](O)[C@H]3O)[C@@H]21 | inactive | inactive | – | –
25 | CC(=O)O[C@@H]1[C@H](O[C@@H]2OC[C@](O)(CO)[C@H]2O)[C@@H](O[C@@H]2O[C@@H](C)[C@H](O)[C@@H](O[C@@H]3O[C@H](CO)[C@@H](O)[C@H](O)[C@H]3O)[C@H]2O)[C@H](OC(=O)[C@]23CCC(C)(C)C[C@H]2C2=CCC4[C@@]5(C)C[C@H](O)[C@H](O[C@@H]6O[C@H](C(=O)O)[C@@H](O)[C@H](O)[C@H]6O)[C@@](C)(C(=O)O)C5CC[C@@]4(C)[C@]2(C)CC3)O[C@@H]1C (some centres undefined) | – | inactive | 2.67% [at 19.1 µM] | –
26 | C=C1CCc2occ(C)c2[C@H]2[C@H]1[C@@]13O[C@@]1(C[C@@H](C)[C@H]3OC(C)=O)[C@H]1O[C@@]21C | inactive | inactive | – | –
27 | C=C1C(OC(C)=O)CCC2(C)CCC(C(C)(C)O)CC12 (centres undefined) | inactive | inactive | – | –
